Results: ChEMBL document CHEMBL3988442, “University of Dundee, Small-Polar-MMV Screening Library” (2021)
Hit rate of the full screen: of about 48,000 compounds, about 13,000 (27%) showed an effect of 50% or more. This is one part of the list.

Tested on: Wolbachia pipientis
Assay: Anti-Wolbachia Cell-Based Screen
Format: functional
Set-up: scale not given: in the data most compounds retested in dose-response had high values
Conditions: 5 µM

SMILES	Percent Effect
CN(C)CC(=O)N1C[C@@H]2CC[C@H](Oc3ccccc3Cl)[C@@H]2C1	-7.066%
CNC(=O)C1(N2CCC[C@H]2C(=O)NC2CCOCC2)CCOCC1.Cl	-3.696%
Cc1cccc(CNC(=O)CC2CCN(C(=O)C(C)C)CC2)n1	83.92%
Cc1cc(C(=O)N2C[C@@H](C(=O)O)[C@H](C(C)C)C2)cs1	38.77%
CN(CCNC(=O)NCc1ccncc1)C1CCCC1	0.2327%
Cc1ccc(C(=O)NCC(C)Cn2ccnc2C)c(=O)[nH]1 (configuration not stated)	-21.01%
Cc1ccc([C@@H]2CN(C(=O)c3ccoc3C)C[C@H]2NC(=O)C2CC2)cc1	-4.07%
CNS(=O)(=O)CC(=O)N(Cc1c(F)cccc1Cl)C1CC1	-9.118%
CCS(=O)(=O)CCSc1ccc(Br)cc1	61.96%
CC1N(C)C(=O)COC12CCN(Cc1nccs1)CC2.O=C(O)C(F)(F)F (configuration not stated)	126.1%
CCOc1ccc(C(=O)N(C)C)cc1NC(=O)c1ccsc1	9.824%
CCNC(=O)[C@@H]1C[C@H](N)CN1C(=O)CCc1ccc(C)c(C)c1	-20.38%
COc1ccc(-c2cn3c(n2)CO[C@@H](CNCc2ccccn2)C3)cc1	-5.771%
Cc1cc2c(c(=O)n1CCC(=O)O)C=CC(C)(C)O2	159.6%
O=C(CC1CC1)N1CCC2(CCCN(CCOc3ccccc3)C2)C1.O=C(O)C(F)(F)F (configuration not stated)	117.3%
CCN1C[C@@H]2CN(C(=O)c3ccsc3)C[C@@H]2C1=O	-7.34%
CC(C)COc1cncc(NCc2nnc3ccccn23)n1	-11.09%
O=C(Cn1cc(I)cn1)N1CCNC1=O	104.2%
CC(C)(C)CC(=O)Nc1ccccc1SCC(N)=O	103.7%
Cc1ncnc(N2CCCN(c3nc4ccccc4s3)CC2)c1C	-5.721%
O=C(CCc1cn[nH]c1)N1CCC(C2CCN(c3ncccn3)CC2)C1 (configuration not stated)	-3.024%
CC(C)c1noc(CCC(=O)NC(C)c2nnc3n2CCC3)n1 (configuration not stated)	-10.52%
O=C(C1CCCCC1)N1CCC(c2n[nH]c3nccnc23)CC1	126.4%
O=C1CCc2cc(-c3csc(CCN4CCCC4=O)n3)ccc2N1	-1.736%
Cc1csc(CN2CC(CO)Oc3ccccc32)n1 (configuration not stated)	-31.8%
CC(Cn1ccnc1)NC(=O)C1(c2ccc3c(c2)OCCO3)CCCC1 (configuration not stated)	6.008%

SMILES	Percent Effect
O=C(Cn1cc(C(=O)O)ccc1=O)NCc1ccc(F)cc1Cl	11.66%
COCCCN1CC2(CCCN(c3ncnc4[nH]cnc34)C2)CCC1=O (configuration not stated)	-3.857%
Cc1nnc(C(C)N2CCc3[nH]c4ccc(Cl)cc4c3C2)o1 (configuration not stated)	96.73%
Cn1cnnc1C1CCCN(C(=O)c2n[nH]c3ccccc23)C1 (configuration not stated)	7.957%
CCc1nc(C2CCCN2C(=O)CCc2c(C)noc2Cl)no1 (configuration not stated)	102.7%
CC(C)c1noc(C[S+]([O-])CC(=O)Nc2ccc(F)c(F)c2)n1 (configuration not stated)	-5.19%
CSCC(=O)N(Cc1ccccn1)Cc1ccccc1C	-1.935%
CC(CNC(=O)N1CCN(CC(F)F)CC1)Cc1cccs1 (configuration not stated)	5.816%
CN(C)S(=O)(=O)c1ccc(CSCC(=O)NC(C)(C)C)o1	-7.197%
CCC(CC)CS(=O)(=O)NC(=O)C1CCCC1	-11.88%
O=C(CNC(=O)N(Cc1ccoc1)C1CCCCC1)N1CCCC1	-3.863%
CS(=O)(=O)N1CCO[C@@H]2CCN(C(=O)c3cccs3)CC[C@H]21	-2.724%
Cn1ncc2c1C(COCC1CC1)CN(S(=O)(=O)C1CC1)C2 (configuration not stated)	-3.815%
CC1(c2ccccc2)CCC(=O)N(CCCN2CCOCC2)C1 (configuration not stated)	6.196%
CN(Cc1ccco1)C(=O)NC(Cn1ccnc1)C(C)(C)C (configuration not stated)	-3.966%
CC(C)N1CCC(c2cnc(-c3cn[nH]c3)cn2)CC1	107.4%
Cc1cc(-c2nn(C)c(Cl)c2CN2CCOCC2CC(N)=O)no1 (configuration not stated)	-10.25%
CS(=O)(=O)NCCCN1CCCCC1c1cc2ccccc2[nH]1 (configuration not stated)	5.136%
COCCNS(=O)(=O)c1ccc(CNc2ncccc2C#N)cc1	18.7%
COCCn1ccnc1CN1CCc2[nH]cnc2C1c1ccccn1 (configuration not stated)	80.05%
CC(C)[C@@H]1CN(Cc2cnc(C3CCCCC3)nc2)C[C@H]1N(C)C	-9.184%
CCCn1ncc(CN2C[C@@H]3CCCN3C[C@H]2Cc2ccccc2)c1C	112.1%
Cc1cc(C)n(-c2cncc(N3CCN(C(=O)C(C)C)CC3)n2)n1	-1.845%
Cc1cc(N2CCN(Cc3nccn3C)CC2)cc(C)n1	-5.748%
O=C(Cn1cc(-c2ccccc2)cn1)N1CCNC1=O	110%
Cc1n[nH]c(C2CN(C(=O)c3csnn3)CCO2)n1 (configuration not stated)	-23.45%
